# Measured values reported in ChEMBL document CHEMBL2218924, “A broad activity screen in support of a chemogenomic map for kinase signalling research and drug discovery” (Biochem J, 2013).
# Target: Vascular endothelial growth factor receptor 2 (Homo sapiens) (UniProt P35968)
# Details: at 10 µM
# Sequence of Vascular endothelial growth factor receptor 2 (Homo sapiens) (P35968 whole entry): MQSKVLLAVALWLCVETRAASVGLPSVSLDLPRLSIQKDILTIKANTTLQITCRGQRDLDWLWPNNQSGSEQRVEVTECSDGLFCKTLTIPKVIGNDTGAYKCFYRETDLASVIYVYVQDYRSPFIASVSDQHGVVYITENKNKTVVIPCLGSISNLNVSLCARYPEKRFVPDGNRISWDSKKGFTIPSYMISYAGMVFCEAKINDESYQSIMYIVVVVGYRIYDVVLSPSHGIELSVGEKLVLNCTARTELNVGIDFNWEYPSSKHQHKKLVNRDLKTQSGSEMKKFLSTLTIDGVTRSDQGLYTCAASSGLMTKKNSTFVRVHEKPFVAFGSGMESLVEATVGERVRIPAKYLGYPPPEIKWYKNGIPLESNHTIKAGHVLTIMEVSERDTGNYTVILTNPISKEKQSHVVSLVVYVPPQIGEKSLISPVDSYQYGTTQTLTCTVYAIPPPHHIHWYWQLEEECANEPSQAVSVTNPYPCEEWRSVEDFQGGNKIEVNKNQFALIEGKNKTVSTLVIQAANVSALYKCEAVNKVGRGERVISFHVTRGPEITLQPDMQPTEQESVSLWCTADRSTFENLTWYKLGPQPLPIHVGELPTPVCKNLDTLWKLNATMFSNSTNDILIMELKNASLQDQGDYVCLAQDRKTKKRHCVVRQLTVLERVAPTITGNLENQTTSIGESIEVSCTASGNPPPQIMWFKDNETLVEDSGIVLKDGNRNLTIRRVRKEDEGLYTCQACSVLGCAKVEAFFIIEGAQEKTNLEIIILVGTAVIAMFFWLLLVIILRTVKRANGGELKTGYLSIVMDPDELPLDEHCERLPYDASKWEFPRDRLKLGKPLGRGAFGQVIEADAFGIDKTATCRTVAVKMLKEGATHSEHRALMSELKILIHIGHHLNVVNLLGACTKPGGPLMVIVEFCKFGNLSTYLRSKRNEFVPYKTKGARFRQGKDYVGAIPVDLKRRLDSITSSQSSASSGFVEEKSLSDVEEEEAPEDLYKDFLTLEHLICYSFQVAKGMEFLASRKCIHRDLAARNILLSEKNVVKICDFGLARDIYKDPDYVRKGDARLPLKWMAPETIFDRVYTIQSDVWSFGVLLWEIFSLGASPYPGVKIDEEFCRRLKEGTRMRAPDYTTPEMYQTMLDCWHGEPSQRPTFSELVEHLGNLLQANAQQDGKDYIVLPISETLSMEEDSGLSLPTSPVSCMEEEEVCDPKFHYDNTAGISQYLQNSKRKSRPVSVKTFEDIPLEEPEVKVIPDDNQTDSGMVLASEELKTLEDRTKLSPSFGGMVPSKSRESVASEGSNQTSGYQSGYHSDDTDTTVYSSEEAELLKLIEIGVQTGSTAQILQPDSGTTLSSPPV
row,Structure (SMILES),residual activity
1,CCN(CC)CCCCN1c2ccccc2Oc2ccc(Cl)cc21,104%
2,O=C1NC(=O)c2cc(Nc3ccc(F)cc3)c(Nc3ccc(F)cc3)cc21,61%
3,COc1cccc(-c2cc(=O)c3ccccc3o2)c1N,102%
4,Cc1cccc(-c2[nH]c(C(C)(C)C)nc2-c2ccc3c(c2)OCO3)n1,79%
5,c1ccc(-c2n[nH]c3c2oc2ccccc23)cc1,3%
6,N#C/C(=C(\N)Sc1ccc(N)cc1)c1ccccc1C(F)(F)F,97%
7,CC(=O)c1ccc(N2CCOCC2)cc1O,91%
8,COc1cc2ncnc(Nc3ccc(O)c(Br)c3)c2cc1OC,4%
9,O=C1Nc2cc(Br)ccc2/C1=C1/Nc2ccccc2/C1=N\O,2%
10,COc1cc2ncnc(Nc3ccc(NC(=O)c4ccccc4)cc3)c2cc1OC,35%
11,Nc1cccc(-c2cc3c(Oc4cccc(O)c4)ncnc3[nH]2)c1,2%
12,CCC(=O)Nc1ccc2ncnc(Nc3cccc(Br)c3)c2c1,75%
13,O=C1Nc2ccc(Br)cc2/C1=C\c1cc2c([nH]1)CCCC2,4%
14,CCN(CC)C(=O)c1ccc(Nc2nc(OCC3CCCCC3)c3nc[nH]c3n2)cc1,3%
15,CN(C)CCCn1cc(C2=C(c3c[nH]c4ccccc34)C(=O)NC2=O)c2ccccc21,14%
16,N#CC(C#N)=C(N)/C(C#N)=C/c1ccc(O)cc1,92%
17,O=C1Nc2ccccc2/C1=C1/Nc2ccccc2/C1=N\OCCC(O)CO (centres undefined),1%
18,CC[n+]1c(/C=C/N(C)c2ccccc2)n(-c2ccccc2)c2ccc(-c3nc4ccccc4s3)cc21,87%
19,CC(C)n1cnc2/c(=N/c3cccc(Cl)c3)nc(NCCO)[nH]c21,53%
